Active and inactive are the calls of the source. Rule for the calls: active = hit-call score of the fitted dose curve at least 0.9, where 1 is the maximum; inactive = score below 0.9.

The experiment is described as follows: ATG_GRE_CIS: Attagene CIS-FACTORIAL HepG2 Assay for human Glucocorticoid Response Elements (GRE) (AID 2282947). The following applies: HepG2 GRE cis-reporter, Attagene multiplex mRNA; actives raise or lower the signal. Here is the method: ATG_CIS is a cell-based, multiplexed-readout assay that uses HepG2, a human liver cell line, with measurements taken at 24 hours after chemical dosing in a 24-well plate.ATG_GRE_CIS is one of 52 assay component(s) measured or calculated from the ATG_CIS assay. It is designed to make measurements of mRNA induction, a form of inducible reporter, as detected with fluorescence intensity signals by Reverse transcription polymerase chain reaction (RT-PCR) and Capillary electrophoresis technology.Data from the assay component ATG_GRE_CIS was analyzed into 1 assay endpoint. This assay endpoint, ATG_GRE_CIS, was analyzed with bidirectional fitting relative to DMSO as the negative control and baseline of activity. Using a type of inducible reporter, measures of mRNA for gain or loss-of-signal activity can be used to understand the reporter gene at the transcription factor-level as they relate to the gene NR3C1. Furthermore, this assay endpoint can be referred to as a primary readout, because this assay has produced multiple assay endpoints where this one serves a reporter gene function. To generalize the intended target to other relatable targets, this assay endpoint is annotated to the nuclear receptor intended target family, where the subfamily is steroidal.
Human liver HepG2 cells are transiently transfected with multiple reporter transcription units (MRTUs) in 6-well plates using FuGene 6 reagent (Roche; 3 ml FuGene/1 mg DNA). The MRTU constructs are regulated by a cis-regulating element (promoter). […] A major difference between the CIS and TRANS system is that in CIS activities of endogenous TFs are measured, whereas the TRANS assay evaluates changes in activities of exogenous, chimeric NR-Gal4 proteins. […] At the end of 24 hour incubation, total RNA was isolated using TriZol reagent (Invitrogen). The isolated RNA is then reverse-transcribed using oligo(dT) primer and Mo-MLV reverse transcriptase (Invitrogen) with DNAse I (Ambion) treatment for 30 min. The one-tenth of the produced cDNA was amplified by PCR using Taq DNA polymerase (Invitrogen) and two reporter sequence-specific primers. The PCR products were fluorescently labeled by primer extension with 6-arboxyfluorescein (6-FAM) 5'-labeled reporter sequence-specific primer (2 min at 95 C, 20 s at 68 C and 10 min at 72 C) and these products were digested with 5U of HpaI (New England Biolabs) for 2h at 37 C. The fragments were purified using Qiaquick PCR columns (Qiagen), analyzed on an ABI 3130xL genetic analyzer (Applied Biosystems) with peak positions identified by using a set of X-rhodamine (ROX)-labeled MapMarker1000 molecular weight standards (BioVentures). The raw capillary electrophoresis data was processed using Attagraph software (Attagene).
With `CCC(C)C(=O)OC` (stereo not given), the compound was classed as inactive. Still for that read-out and setting: with `CCCC=C(C=O)CC` the entry was “inactive”; with `Cc1cc(=O)[nH]c(=O)[nH]1`, “inactive”; with `Nc1cccc(N)n1`, “inactive”.

As for `CC(C)C(=O)OCCOc1ccccc1`, the outcome was inactive. On the same count and under the same terms, for `C=C[C@@]1(C)CC(=O)[C@]2(O)[C@@]3(C)[C@@H](O)CCC(C)(C)[C@@H]3[C@H](O)[C@H](OC(C)=O)[C@@]2(C)O1` the value was “inactive”; for `CCC1COC(=O)O1` (stereo not given), “inactive”. With `CCC[Si](OC)(OC)OC`, the outcome was inactive. Turning to `CCCCCCOc1ccc(N)cc1`, the compound was called inactive. Still for that read-out and setting: for `C=C[Si](OCCOC)(OCCOC)OCCOC` the value was “inactive”; for `CCCCOCCOCCOC(C)=O`, “inactive”; for `C=CCCCCCCCCO`, “inactive”. Regarding `Oc1c(Cl)cc(Cl)c(Cl)c1Cl`, the compound was classed as inactive. Same read-out and setting: with `CCCCCCCCCCCCCc1ccccc1` the entry was “inactive”; with `O=C(Cl)c1ccc(C(=O)Cl)cc1`, “inactive”. On the same count and under the same terms, with `CCCCCCCCCCCC(=O)OCC` the entry was “inactive”; with `COC(=O)c1ccccc1C`, “inactive”; with `C=CCOC(=O)c1ccc(C(=O)OCC=C)c(C(=O)OCC=C)c1`, “inactive”. For `CCOC(=O)c1ccc(C)cc1`, the result was inactive. `CC(C)(C)NC(=O)[C@H]1CC[C@H]2[C@@H]3CC[C@H]4NC(=O)C=C[C@]4(C)[C@H]3CC[C@]12C`: the result was inactive.

`CCCCCCCC(=O)OCC`: the compound was called inactive. Turning to `O=C1CCCCCCCCCCC1`, the compound was called inactive.

With `O=C(C=Cc1ccccc1)OCCc1ccccc1`, the compound was classed as inactive. On the same count and under the same terms, for `CCCCCCCCCCCCc1ccc(O)cc1` the value was “inactive”. As for `CC(=O)CCC1=C(C)CCCC1(C)C`, the compound was classed as inactive. Consider `CCOB(OCC)OCC`, for which the compound was classed as inactive. Consider `CCCCCCCCCC[N+](C)(CCCCCCCCCC)CCC[Si](OC)(OC)OC`, for which the AC50 is 18.4 µM (active). For `CCN1CCCC1=O`, the compound was called inactive. Take `CC(C)c1cccc(C(C)C)c1N`: the outcome was inactive.

As to `O=C(Oc1ccccc1)c1ccccc1C(=O)Oc1ccccc1`, the result was inactive.

As to `Cn1ccnc1`, the call was inactive.

As for `CCCCOC(=O)CCC(C)=O`, the call was inactive. Still for that read-out and setting: for `COCC(=O)O` the value was “inactive”; for `N#Cc1ccc(C(c2ccc(C#N)cc2)n2cncn2)cc1`, “inactive”. As to `Cc1ccc2c(c1)CCCN2`, the call was inactive. Take `COC(=O)C=Cc1ccccc1`: the outcome was inactive.

On to `O=S(=O)(O)c1ccc(N=Nc2c(O)ccc3ccccc23)cc1`, for which the result was inactive. Still for that read-out and setting: with `Cc1ccc(S(=O)(=O)N=C=O)cc1` the entry was “inactive”.

With `O=C1CCCCC1C1CCCCC1` (stereo not given), the compound was called inactive. `O=C(O)c1cc(O)c2ccccc2c1O`: the concentration at half-maximal activity (AC50) is 21.8 µM (active).
